# Test results as given in ChEMBL document CHEMBL3988442, “University of Dundee, Small-Polar-MMV Screening Library” (2021).
# About 1,000 (1.4%) of roughly 69,000 compounds showed an effect of 50% or more. The sample as a whole holds a higher share of strong results than the screen did.
# Test system: Leishmania donovani
# Experiment: Leishmania intramacrophage assay
# Type: functional, organism-based
# Parameters: scale not given: in the data most compounds retested in dose-response had high values
compound,measurement,setting,value
CCN1CCN(CC(O)c2ccc(OC(F)(F)F)cc2)CC1 (configuration not stated),Percent Effect,"30 µM, 30.03 µM",18.61%
O=C1CC2(CCN(C(=O)C3CCCCC3)C2)Nc2ccccc2N1 (configuration not stated),Percent Effect,"30.3 µM, […]",29.44%
Cc1nc(CO[C@H]2CN(C(=O)c3cnoc3C)[C@@H]3COC[C@H]23)cs1.O=C(O)C(F)(F)F,Percent Effect,"30.3 µM, […]",6.994%
CCOCC(O)CN1CCN(C(=O)c2cc(C)ccc2F)CC1 (configuration not stated),Percent Effect,30 µM,-8.817%
COCCOCC(=O)NC(C#N)c1cccc(Cl)c1Cl (configuration not stated),Percent Effect,"30.3 µM, […]",-18.55%
CCOCC1c2c(ncn2C(C)C)CCN1C(=O)C1CC1 (configuration not stated),Percent Effect,"30.3 µM, […]",23.55%
O=C(O)C(F)(F)F.c1cc(-c2ccc3c(c2)CCC32CCN(c3nncs3)CC2)ccn1,Percent Effect,"30.3 µM, […]",73.19%
CN(C)CC(=O)N1CCC2(CCc3ccc(-c4ccncc4)cc32)CC1.O=C(O)C(F)(F)F.O=C(O)C(F)(F)F,Percent Effect,"30.3 µM, […]",33.01%
O=C(O)C(F)(F)F.c1cncc(-c2ccc3c(c2)C2(CC3)CCN(c3nncs3)CC2)c1,Percent Effect,"30 µM, 30.03 µM",47.88%
Cc1ccc2c(c1)C1(CC2)CCN(c2nncs2)CC1,Percent Effect,"30 µM, 30.03 µM",8.524%
c1cc(-c2ccc3c(c2)CCC32CCN(c3nncs3)CC2)co1,Percent Effect,"30.3 µM, […]",-6.512%
c1cc(-c2ccc3c(c2)C2(CC3)CCN(c3nncs3)CC2)ccn1,Percent Effect,"30.3 µM, […]",59.16%
CC(C)CCNC(=O)c1c(-n2cnnn2)sc2c1CCCC2,Percent Effect,"30.3 µM, […]",-26.12%
NC(=O)CSCC(=O)NCC1CCCC1,Percent Effect,"30.3 µM, […]",12%
Cc1csc(N2CCN(Cc3cscn3)CC2C)n1 (configuration not stated),Percent Effect,"30.3 µM, […]",-18.36%
O=C1CC[C@H](C(=O)N(CCc2ccccc2)C2CCOC2)N1 (some centres not stated),Percent Effect,"30.3 µM, […]",6.545%
N#Cc1cnc2cc(F)cc(F)c2c1NC1CCN(CC(N)=O)CC1,Percent Effect,"30.3 µM, […]",21.49%
CC(C)(C)NC(=O)C1CSCN1S(=O)(=O)c1ccccc1F (configuration not stated),Percent Effect,"30.3 µM, […]",-3.758%
CCCc1ccc(C(C)Nc2ncnc3c2CCNC3)cc1 (configuration not stated),Percent Effect,"30.3 µM, […]",81.31%
O=C(C(C1CC1)C1CC1)N1CCC(n2ccnn2)CC1,Percent Effect,"30.3 µM, […]",12.14%
COc1ccccc1CNCc1nn(-c2ccccc2)c2c1CCC2,Percent Effect,"30.3 µM, […]",72.37%
CCc1nc(N)sc1C(=O)N1CCCC(COc2cccc(C)c2)C1 (configuration not stated),Percent Effect,"30.3 µM, […]",-12.25%
COc1cccc(CN2CCCC3(CCN(C(=O)N4CCCC4)C3)C2)c1.O=C(O)C(F)(F)F (configuration not stated),Percent Effect,"30.3 µM, […]",1.476%
COC1COC2(CCN(C(=O)c3cocn3)CC2)C1 (configuration not stated),Percent Effect,"30.3 µM, […]",-1.503%
CN(CCn1cncc1-c1cnc(N2CCOCC2)nc1)C1CCCC1,Percent Effect,"30.3 µM, […]",22.37%
CNC(=O)c1cc2c(nc1NCC1CC1)CCNCC2,Percent Effect,"30.3 µM, […]",-29.9%
CN(Cc1ccsc1)C(=O)c1nc(N2CCCCC2)ncc1Cl,Percent Effect,"30.3 µM, […]",60.89%
N#Cc1cnc2c(F)cc(F)cc2c1NC1CCN(CC(N)=O)CC1,Percent Effect,"30.3 µM, […]",54.87%
O=C(NCCn1nc2ccccn2c1=O)c1sccc1-c1ccccc1,Percent Effect,30 µM,25.6%
CCC(C)Oc1ccc(CNCCNC(C)=O)cc1Cl (configuration not stated),Percent Effect,"30.3 µM, […]",40.54%
Cc1cc(=O)[nH]c(-n2nc(C)c(CCC(=O)Nc3nc(C)cs3)c2C)n1,Percent Effect,"30.3 µM, […]",59.04%
NCC(CO)Cc1ccc(C(F)(F)F)cc1 (configuration not stated),Percent Effect,"30.3 µM, […]",17.17%
Cc1nc(COC(=O)c2cccnc2C)no1,Percent Effect,"30.3 µM, […]",42.97%
CCc1nnc2n1CCN(C(=O)c1ccc(-c3ccco3)[nH]c1=O)C2,Percent Effect,30 µM,4.718%
CC(Nc1ncnc2c1CCNCC2)c1nc2c(s1)CCCC2 (configuration not stated),Percent Effect,"30.3 µM, […]",11.97%
Cc1cc(C(=O)NCc2cccnc2N2CCCC(O)C2)c(C)o1 (configuration not stated),Percent Effect,"30.3 µM, […]",26.29%
CCc1nc(C)cc(N2CCCC(C(=O)c3ccc(OC)cc3C)C2)n1 (configuration not stated),Percent Effect,"30.3 µM, […]",50.79%
COc1ccc(C(=O)C2CCCN(c3cnccn3)C2)c(C)c1 (configuration not stated),Percent Effect,"30.3 µM, […]",7.713%
COc1ccc(C(=O)C2CCCN(c3nccc(N)n3)C2)c(C)c1 (configuration not stated),Percent Effect,"30.3 µM, […]",44.3%
COc1ccc(C(=O)C2CCCN(c3cc(N)ncn3)C2)c(C)c1 (configuration not stated),Percent Effect,"30.3 µM, […]",55.56%
Cc1ccc(C)c(CSc2nnc([C@@H](N)C(C)C)o2)c1.Cl,Percent Effect,"30.3 µM, […]",-10.46%
O=C(O)C1CN(c2cncc(Cc3ccccc3)n2)C1,Percent Effect,"30.3 µM, […]",57.22%
CC(Nc1ncnc2c1CCNC2)c1ccc(C(C)(C)C)cc1 (configuration not stated),Percent Effect,"30.3 µM, […]",88.55%
CN1C[C@@H](C(=O)N2CCOCC2)[C@@]2(CCc3ccccc3C(=O)N2)C1,Percent Effect,"30.3 µM, […]",0.0295%
COc1ccc2c(ccn2CC(=O)NC[C@@H]2CCCN3CCCC[C@H]23)c1,Percent Effect,"30.3 µM, […]",29.51%
Cc1csc(NC(=O)c2cnc(C3CCCN3)cn2)n1.Cl (configuration not stated),Percent Effect,"30.3 µM, […]",7.514%
CN1CC(=O)N(c2ccccc2)CC12CCN(C(=O)c1cnccn1)C2.O=C(O)C(F)(F)F (configuration not stated),Percent Effect,"30.3 µM, […]",4.293%
Cc1nc(C)n(CCNC2CCN(c3ncnc4c(C)csc34)CC2)n1,Percent Effect,"30.3 µM, […]",-18.48%
CCSCC(C)NCc1ccccc1-n1ccnc1 (configuration not stated),Percent Effect,"30.3 µM, […]",-5.681%
CN(C(=O)CCc1nc(C2CC2)no1)c1cc(C#N)c2ccccc2n1,Percent Effect,"30.3 µM, […]",-8.685%
Cc1cc(C(=O)N2CCCC2c2nnc3n2CCCCC3)on1 (configuration not stated),Percent Effect,"30.3 µM, […]",34.8%
CC(=O)N[C@H]1CCN(c2nc(C)nc3c2c(C)nn3C)C1,Percent Effect,"30.3 µM, […]",15.16%
COC(=O)CCCC(=O)N(C)CC1Cc2ccccc2CN1C (configuration not stated),Percent Effect,"30.3 µM, […]",11.82%
Cc1nc(-c2cccc(N3CCC(N[C@@H]4CCOC4)CC3)c2)cs1,Percent Effect,"30.3 µM, […]",-5.486%
CCc1nc2n(n1)CCCC2NC(=O)Nc1cc(OC)ccc1C (configuration not stated),Percent Effect,"30.3 µM, […]",6.976%
COc1ccc(C(=O)C2CCCN(c3cc(OC)ncn3)C2)c(C)c1 (configuration not stated),Percent Effect,"30.3 µM, […]",27.19%
CC1(C)COCCN1C(=O)CCc1nc(-c2ccncc2)no1,Percent Effect,"30.3 µM, […]",0.2365%
CC1CCN(CC(=O)NC2CCN(C(C)c3ccccc3)CC2)CC1.Cl (configuration not stated),Percent Effect,"30.3 µM, […]",0.5624%
CCn1ccc(-c2cc(NCCCOc3ccccc3C)nc(C)n2)n1,Percent Effect,"30.3 µM, […]",56.31%
CCn1ccc(-c2cc(NCCCOc3cccc(C)c3)nc(C)n2)n1,Percent Effect,"30.3 µM, […]",7.258%
COc1ccccc1OCCNCCn1cccn1,Percent Effect,30 µM,30.77%
Cc1ccc(C(=O)N2C[C@@H](N3CCN(C)CC3)[C@H]3OCCC[C@H]32)cn1,Percent Effect,"30.3 µM, […]",22.91%
CNC(=O)[C@@H]1C[C@H]2CN(Cc3nccs3)C[C@H]2N1C.O=C(O)C(F)(F)F.O=C(O)C(F)(F)F,Percent Effect,"30 µM, 30.03 µM",9.102%
CN(C)C[C@@H]1[C@H]2CN(C(=O)c3cc(=O)[nH]c4ccc(F)cc34)C[C@@H]12,Percent Effect,"30.3 µM, […]",55.47%
CC1CN(C(=O)c2cc(=O)[nH]c3ccc(F)cc23)CCO1 (configuration not stated),Percent Effect,"30.3 µM, […]",-3.043%
CN(C)C[C@H]1C[C@@H](CO)CN(C(=O)c2cc(=O)[nH]c3cc(F)ccc23)C1,Percent Effect,"30.3 µM, […]",30.17%
CCOC(=O)C1CCN(c2nccc(-n3nc(C)cc3C)n2)CC1,Percent Effect,"30.3 µM, […]",24.33%
Cc1cnc(N2CC(C(=O)N3CCOCC3)C3(CCOCC3)C2)nc1 (configuration not stated),Percent Effect,"30.3 µM, […]",0.6566%
Cn1ccc(C(=O)N2CCCC(Cc3cccc4ncccc34)C2)n1 (configuration not stated),Percent Effect,"30 µM, 30.03 µM",74.08%
COCCNc1cc(-c2cccc(C(=O)O)c2C)c2cc[nH]c2n1,Percent Effect,"30.3 µM, […]",27.05%
Cc1cc(C(=O)NCCN2CCCC(C)C2)nn1C(C)(C)C (configuration not stated),Percent Effect,"30.3 µM, […]",12.01%
CN(C)C(=O)c1cncnc1-c1ccc(CNC(=O)C2CCCO2)cc1 (configuration not stated),Percent Effect,"30.3 µM, […]",-46.25%
O=C1CC2(CCN(CC3CCOC3)CC2)CN1Cc1cc(F)cc(F)c1 (configuration not stated),Percent Effect,"30 µM, 30.03 µM",41.14%
O=C1CC2(CCN(CC3CC3)CC2)CN1Cc1cc(F)cc(F)c1,Percent Effect,"30.3 µM, […]",59.82%
O=C1CC2(CCN(CCO)CC2)CN1Cc1cc(F)cc(F)c1,Percent Effect,"30 µM, 30.03 µM",24.96%
Cc1cc(C(N)=O)c2c(Br)cccc2n1,Percent Effect,"30.3 µM, […]",-10.76%
c1ccc2c(N3CCOC(Cn4cccn4)C3)ncnc2c1 (configuration not stated),Percent Effect,"30.3 µM, […]",-0.8022%
c1nc(N2CCOC(Cn3cncn3)C2)c2sccc2n1 (configuration not stated),Percent Effect,"30.3 µM, […]",23.8%
c1cnn(CC2CN(c3ncnc4ccsc34)CCO2)c1 (configuration not stated),Percent Effect,"30 µM, 30.03 µM",45.92%
Cc1cnn(CC2CN(c3ncnc4ccccc34)CCO2)c1 (configuration not stated),Percent Effect,"30 µM, 30.03 µM",53.49%
Cc1cnn(CC2CN(c3ncnc4ccsc34)CCO2)c1 (configuration not stated),Percent Effect,"30 µM, 30.03 µM",66.34%
Cc1cnn(CC2CN(c3ncnc4[nH]ccc34)CCO2)c1 (configuration not stated),Percent Effect,30 µM,4.128%
c1cnn(CC2CN(c3ncnc4[nH]ccc34)CCO2)c1 (configuration not stated),Percent Effect,30 µM,1.835%
c1cnn(CC2CN(c3ncnc4sccc34)CCO2)c1 (configuration not stated),Percent Effect,"30 µM, 30.03 µM",57.28%
CN(C)CC1CN(c2ncnc3ccsc23)CCO1 (configuration not stated),Percent Effect,"30.3 µM, […]",16.39%
Cc1nc2cc(C(=O)N(CCC#N)CC3CCCO3)ccc2[nH]1 (configuration not stated),Percent Effect,"30.3 µM, […]",5.976%
Cc1nn(C)c(C)c1OCC(=O)NCC(O)Cc1ccccc1 (configuration not stated),Percent Effect,"30.3 µM, […]",-11.07%
CC(C)(C)CC(=O)NS(=O)(=O)c1ccc(F)cc1C(F)(F)F,Percent Effect,"30.3 µM, […]",3.58%
CNS(=O)(=O)c1ccc(C(=O)N2CCCC2c2ccccc2C)o1 (configuration not stated),Percent Effect,30 µM,17.32%
O=C(Cn1ccc2sccc2c1=O)NCCCc1ccccc1,Percent Effect,"30.3 µM, […]",1.811%
Cc1cccc(CN2CCCC3(CCN(CC(=O)N(C)C)C3=O)C2)n1.O=C(O)C(F)(F)F (configuration not stated),Percent Effect,"30.3 µM, […]",-21.17%
Cc1ccc(C(=O)Nc2ccc3c(c2)N(C)CCN(C)C3)c(=O)[nH]1,Percent Effect,"30.3 µM, […]",4.534%
NC1(CN2CCCCC2)CCCCC1,Percent Effect,"30.3 µM, […]",-14.65%
Cc1nc(CN2CCCn3c(nc(Cn4cncn4)cc3=O)C2)cs1.O=C(O)C(F)(F)F,Percent Effect,"30.3 µM, […]",16.7%
CCOC(=O)Cc1n[nH]c(-c2cncc(Br)c2)n1,Percent Effect,"30.3 µM, […]",100.5%
CNC(=O)Cc1n[nH]c(-c2cncc(Br)c2)n1,Percent Effect,"30.3 µM, […]",-1.104%
CCNC(=O)Cc1n[nH]c(-c2cncc(Br)c2)n1,Percent Effect,"30.3 µM, […]",-72.67%
